The results in this text go back to PubChem BioAssay (NCI).

This is part of a sample that, as a whole, favours compounds with a hit. Of some 83,000 tested, about 20% had one in any assay.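 Testing used 96-well plates and a 48-hour single-concentration exposure. Example: -40 means 40% of the starting cells died.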 A number with no mark means an inactive call. Active and inactive are the calls of the source. The calls were made as follows: active = growth percent below 10; inactive = the rest.

Common to all, as to assay: NCI-60 one-dose screen, 48 h (100 = growth as untreated, 0 = no growth, -100 = all killed)
Conditions in all cases: 10 µM unless noted

Assay [1] concerns SK-MEL-2 melanoma.
Assay [2] has as its system EKVX NSCLC.
For assay [3], the system named is SN12C renal.
Assay [4] relates to UO-31 renal.
Assay [5] has as its system TK-10 renal.
Assay [6] deals with ACHN renal.
For assay [7], the system named is CAKI-1 renal.
Assay [8] relates to A498 renal.
The subject of assay [9] is CCRF-CEM leukemia.
The subject of assay [10] is MOLT-4 leukemia.

On to `Cc1nc(N)sc1-c1csc(Nc2ccc(C(F)(F)F)cc2)n1`, for which the growth in [1] was 8.77% (active); in assay [2], 27%; in assay [3] it was 29.2%; in assay [4], 21.1%; in assay [5], 35%; in assay [6], 13%. The growth in assay [7] is 33.9%; in assay [8] it was 82.4%; in [9] it was 21.3%; in assay [10], 18.3%.

For the compound `C#CCOc1ccccc1/C=N/Nc1nc(-c2ccc(Cl)cc2)cs1`, the growth in [1] was 102%; in assay [2], 77.5%; in [3] it was 93.8%; in assay [4] it was 75.9%; in assay [5], 145%; in [6], 95.3%. Moreover, the growth in [7] is 92%; in assay [8] it was 81.4%; in assay [9] it was 96.6%; in [10], 90.8%.

For the compound `CC(=O)OC[C@@]12Oc3c(cccc3-c3ccc(O)c4c3O[C@]3(COC(C)=O)C(=C4O)C(=O)C[C@H](C)[C@@H]3OC(C)=O)C(O)=C1C(=O)C[C@H](C)[C@@H]2OC(C)=O`, the growth in assay [1] is -20.4% (active); in [2], 16.4%; in [3] it was 7.7% (active); in assay [4], 9.35% (active); in assay [5] it was 9.84% (active); in [6] it was 7.48% (active). The growth was 0.254% (active) in assay [7], 1.51% (active) in assay [8], 14.3% in assay [9] and 4.81% (active) in [10].

As for `CC1(C)C=Cc2cc(/C(N)=N/C(N)=N/c3nc4ccccc4s3)ccc2O1`, the growth in assay [1] was 110%; in assay [2] it was 30.7%; in assay [3], 52.4%; in assay [4], 64.9%; in [5] it was 113%; in assay [6], 88.7%. For the same compound, the growth in [7] was 65.3%; in assay [8], 114%; in assay [9] it was 46.3%; in [10] it was 61.8%.

For `CC/C(=C(/c1ccc(Cl)cc1)c1ccc(OCCN)cc1)c1ccccc1`, the growth was 105% in assay [1]; 102% in assay [2]; 104% in assay [3]; 78.2% in assay [4]; 115% in [5]; 96.1% in [6]. Moreover, the growth was 74.6% in assay [7], 92.9% in assay [8], 80.5% in [9] and 84.1% in assay [10].

In the case of `COc1ccc(-c2c(C(N)=O)c(N)n(Cc3nc4ccccc4[nH]3)c(=O)c2C#N)c(OC)c1`, the growth is 99.2% in assay [1]; 95.4% in assay [2]; 101% in assay [3]; 68% in assay [4]; 150% in assay [5]; 96.2% in assay [6]. In addition, the growth in assay [7] was 78.9%; in assay [8] it was 102%; in [9], 107%; in assay [10], 102%.

In the case of `Fc1cc(F)cc(NNC(=S)c2ccccc2)c1`, the growth is 76% in assay [1]; 39.7% in assay [2]; 9.96% (active) in assay [3]; 26.4% in [4]; 92.3% in assay [5]; 55.4% in assay [6]. The growth in assay [7] is 56.2%; in [8] it was 14.4%; in [9], 24.2%; in assay [10] it was 25.1%.

`O=c1[nH][nH]c(-c2ccc(F)cc2)c1-c1nc2ccccc2s1`: the growth was 100% in assay [1]; 90.1% in assay [2]; 82% in assay [3]; 87.3% in assay [4]; 154% in assay [5]; 95.1% in [6]. For the same compound, the growth in assay [7] is 87.1%; in assay [8], 67.9%; in assay [9], 86.6%; in assay [10], 95.8%.

For the compound `C#Cc1nc(C(=O)NCCCCCCC(=O)NO)cs1`, the growth in assay [1] is 8.08% (active); in assay [2] it was 53.5%; in [3] it was 36.7%; in assay [4] it was -91.3% (active); in assay [5], -14.2% (active); in [6] it was -86.5% (active). In addition, the growth in [7] is -80.2% (active); in assay [8], -95.1% (active); in assay [9] it was -41.4% (active); in assay [10], -26.1% (active).

`Cn1cc(-c2nn3cc(-c4ccncc4)nc3s2)c2cc(Br)ccc21`: the growth in [1] is 75.2%; in [2], 45.7%; in assay [3], 67.7%; in [4] it was 39.3%; in [5] it was 113%; in assay [6], 68.9%. Besides, the growth in assay [7] is 56.5%; in [8], 81.4%; in assay [9], 29.7%; in assay [10], 12.9%.

As for `Cc1ccc(NC(=O)/C=C/c2ccc(OCCCOc3ccc4c(C)cc(=O)oc4c3)cc2)cc1`, the growth in assay [1] was 58%; in assay [2], 83.1%; in [3], 73.3%; in assay [4] it was 39.6%; in [5] it was 91.5%; in assay [6], 17.7%. The growth is 51% in assay [7], 45.2% in assay [8], 99.1% in assay [9] and 103% in [10].

Turning to `CCOC(=O)c1c(NC(=O)c2cccc(C(F)(F)F)c2)sc2c3c(ccc12)OCN(C)C3`, the growth was 98.8% in assay [1]; 36.9% in [2]; -66.2% (active) in assay [3]; 31.8% in assay [4]; 126% in assay [5]; -91.9% (active) in assay [6]. Further, the growth in assay [7] was 44.8%; in assay [8], 84.3%; in assay [9], -39.5% (active); in [10] it was -48.5% (active).

With `CCOC(=O)c1c(NCC(=O)Nc2cccc([N+](=O)[O-])c2)sc(C(C)=O)c1C`, the growth in assay [1] was -15% (active); in assay [2] it was 0.605% (active); in [3], 12.6%; in assay [4], -12.7% (active); in [5], -22.6% (active); in assay [6] it was -13.5% (active). Besides, the growth is -30.8% (active) in [7], -75.3% (active) in [8], 4.89% (active) in [9] and 3.1% (active) in assay [10].
